# Screens (PubChem)
# A selection follows.
# aSyn 5UTR act = Activators via SNCA 5'UTR binding, MLPCN; activity score, % (tested at 7.5 µM), hits read low; actives 7.1% (n = 300,000); AID 1814, 2009; alpha-synuclein 5'UTR reporter, activators screen; in the data active = activity score below about -60%
# * = called active by the depositor.
SMILES,aSyn 5UTR act
COc1ccc(S(=O)(=O)Nc2cc3c(C(C)=O)c(C)oc3c3ccccc23)cc1,81.9
Cc1ccccc1C(=O)NC(C(=O)Nc1nc2c(s1)CCCC2)C(C)C (configuration not stated),-66.0*
NC(=O)COc1c(-c2ccc(Br)o2)oc2ccccc2c1=O,-62.4*
Cc1ccc(C)c(NC(=S)Nc2ncccc2C)c1,-136.5*
O=C1CCCCC/C1=N/Nc1ccc(OCc2ccccc2)cc1,-74.0*
Cc1ccc2c(C)c(C(=O)Nc3cccnc3)oc2c1,-201.3*
Cc1nc(Nc2ccccc2)c2oc3ccc(Cl)cc3c2n1,-93.1*
c1cncc(-c2nc3ccccc3[nH]2)c1,-88.2*
c1ccc(-c2csc(N3CCCCCC3)n2)cc1,-139.0*
Cc1cccc(NC(=O)c2ccoc2C)n1,-86.1*
COc1ccc2c(c1)CCc1c(C(=O)NCc3ccco3)noc1-2,-120.2*
COc1ccc(C(=O)Nc2ccccc2C(=O)Nc2ccncc2)cc1,-104.6*
COc1ccc2nc(NC3=NCCC3)sc2c1,-179.0*
O=C(Nc1ccccc1O)c1ccc([N+](=O)[O-])cc1,-69.9*
N/C(=N\OC(=O)c1ccco1)c1ccc(Cl)cc1,-210.3*
O=C(Nc1cccc(F)c1)Nc1ccc2c(c1)CCC2,-160.1*
Cc1ccc(/C=N/N2CCOCC2)s1,-101.4*
Nc1ccc2oc(-c3ccccn3)nc2c1,-133.5*
COc1ccccc1/C=C/C=N/n1c(-c2ccccn2)n[nH]c1=S,-100.2*
COc1ccc(-c2nnc(SCc3ccccc3)n2N)cc1,-142.4*
O=C(NC(=S)Nc1ccccc1F)C1CCCCC1,-87.8*
CCN(CC(=O)Nc1ccc2c(c1)OCCO2)C(=O)c1ccc(C(F)(F)F)cc1,-62.5*
Cc1cc(C)c2cc(CN(CC3CCCO3)S(=O)(=O)c3ccc4c(c3)OCCO4)c(=O)[nH]c2c1 (configuration not stated),-93.8*
O=C(CSc1nnc(-c2cccs2)o1)N1CCCCC1,-99.1*
CCC1(c2ccc(Cl)cc2)NC(=S)N(c2ccc(C)c(C)c2)N1 (configuration not stated),-66.9*
SMILES,aSyn 5UTR act
COc1ccc(-c2cc(C(=O)Nc3cccc(Cl)c3)no2)cc1,-265.6*
CCS(=O)(=O)N1Cc2ccccc2CC1C(=O)Nc1ccc(F)c(F)c1F (configuration not stated),-61.7*
Cc1ccc(CNC(=O)Nc2ccccc2)c(C)c1,-153.4*
O=C(Nc1ccccc1O)c1ccc(C(=O)c2ccccc2)o1,-95.8*
Cc1ccc(NC(=O)c2ccc3c(c2)NC(=O)CS3)nc1,-92.6*
COC(=O)c1ccc(OS(=O)(=O)N(C)C)cc1,-87.8*
CCCCOc1ccccc1NC(=O)Cn1c(-c2nonc2N)nc2ccccc21,124.2
CCc1ccc(C(=O)CN2CCSC2=N)cc1,-108.7*
COc1ccc(-c2nnc(SCC(=O)c3cccs3)o2)cc1,-140.2*
Cc1ccc(S(=O)(=O)N(C)CC(=O)N/N=C/c2ccc(C)o2)cc1,46.5
CCC(C)NC(=O)CSc1nc2ccsc2c(=O)n1NC(=O)c1ccccc1 (configuration not stated),-66.6*
C=CCc1ccc(OCCOc2cccc3ccc(C)nc23)c(OC)c1,-69.3*
Cc1nc2ccccc2nc1N/N=C/c1ccc(O)cc1,-87.3*
COc1ccccc1Nc1nc2ccccc2n1C,-121.7*
C=CCNc1nc(N)c([N+](=O)[O-])c(Nc2ccccc2OC)n1,61.3
C(=C\c1nc(-c2ccccc2)no1)/c1ccccc1,-154.1*
CC(C)C(=O)Nc1nc(-c2ccc3c(c2)CCN3C(=O)C2CC2)cs1,-101.5*
O=C(N/N=C/c1cccs1)c1cccc(NC(=O)c2ccc(Cl)cc2)c1,59.0
COCn1c(-c2cccc(Br)c2)nc2ccccc21,-63.3*
COc1c(C)cccc1C(=O)Nc1ccc(N2CCOCC2)c(Cl)c1,-173.2*
CN(/N=C/C=C/c1ccccc1)c1cc(=O)n(C)c(=O)[nH]1,-64.7*
Cc1cc2oc(C(=O)Nc3cccnc3)c(C)c2cc1C,-114.4*
Cc1cc(N/N=C/c2cccc(Br)c2)nc2ccccc12,-241.1*
COc1ccc(/C=C(\CC(=O)O)c2nc3ccccc3o2)cc1,-108.9*
N#C/C(=C(/O)c1cccs1)c1nc2ccccc2[nH]1,-102.4*
SMILES,aSyn 5UTR act
C[C@@H](C(=O)Nc1ccc2c(c1)OCCO2)n1nnc2ccccc2c1=O,-89.5*
CC1=CN2C(=N)/C(=C/c3ccco3)C(=O)N=C2S1,-219.1*
COc1ccc(NC(C)c2ccccc2)cc1 (configuration not stated),-90.7*
COc1ccc(-c2csc(NC(=O)COC(=O)c3ccco3)n2)cc1,-139.9*
Cc1nnn(-c2nonc2N)c1C(=O)N/N=C/c1ccccc1O,67.8
O=C(NCCCC1CCCC1)C1CCC(=O)N(Cc2cccc(F)c2)C1 (configuration not stated),-161.5*
CS(=O)(=O)Nc1ccc(C(=O)NCCc2ccccc2)cc1,-124.8*
Oc1c(C(Nc2cccc(C(F)(F)F)c2)c2ccncc2)ccc2cccnc12 (configuration not stated),81.9
c1ccc(COc2ccc(OCCCNC3CCCC3)cc2)cc1,-70.3*
Cc1cccc(N=C2NN=C(c3c(C)[nH]c4ccccc34)CS2)c1,-90.3*
Cc1sc(NC(=O)c2ccco2)nc1-c1ccc2c(c1)CC(C)N2C(=O)C1CC1 (configuration not stated),-106.3*
Cc1ccc(C)c(OCCn2cc(/C=C(\C#N)C(=O)NCc3ccco3)c3ccccc32)c1,52.0
NC(=O)c1c(/N=C/c2cccnc2)sc2c1CCCC2,-101.5*
COc1ccc2c(c1OC)C(=O)N(c1ccccn1)C2,-121.7*
O=C(NC12CC3CC(CC(C3)C1)C2)c1ccc([N+](=O)[O-])o1,-200.0*
Cc1cc(O)c(C(=O)Nc2cccc(Cl)c2)c(=O)n1C,-103.8*
C=CCOC(=O)/C(=C/c1cccc2ccccc12)NC(=O)c1ccccc1,-258.1*
Cc1ccc(-n2ncc3c(NCc4cccnc4)ncnc32)cc1C,-90.4*
CCOC(=O)C1CCN(c2ncnc3c2cnn3-c2ccc(Cl)cc2)CC1,64.7
CC1CCc2nc(/C(C#N)=C/c3cccnc3)sc2C1 (configuration not stated),-191.7*
C/C(=N/NC(=O)c1ccoc1C)c1cccc(NC(=O)C(F)(F)F)c1,-127.8*
CC(=O)c1sc(N/N=C2\CC3CC2C(C)C3(C)C)nc1C (configuration not stated),-100.6*
O=C1NC(c2ccccc2Br)=N/C1=C\c1ccco1,-165.5*
O=C(Nc1ccc(NC(=O)c2ccccc2Br)cc1)c1ccccc1,-84.5*
COc1ccc(-c2coc3cc4oc(=O)cc(-c5ccccc5)c4cc23)cc1F,112.9
SMILES,aSyn 5UTR act
N#C/C(=C/c1ccc(N2CCOCC2)o1)c1ccc(Cl)cc1,-285.5*
Cc1nc(C(F)(F)F)ccc1C(=O)NCC(O)c1ccccc1 (configuration not stated),-66.6*
N#CC1=C(N)Oc2cc(N)ccc2C1c1cccc(F)c1 (configuration not stated),-137.5*
CCCCc1c(O)nc(SCC(=O)c2ccccc2)[nH]c1=O,-87.1*
Cc1cccc(-c2noc(-c3cc4ccccc4oc3=O)n2)c1,-157.7*
CN(CC(=O)Nc1nc2ccccc2s1)S(=O)(=O)c1ccccc1,-82.7*
C/C(=N\N1CCN(Cc2ccccc2)CC1)c1ccco1,-80.4*
O=C1/C(=C\c2ccco2)NC(=S)N1c1ccccc1,-83.6*
O=C(N/N=C/c1cccc(F)c1)c1csc2c1CCCC2,-143.8*
